Measured values taken from PubChem BioAssay (NCI).
Compounds without any hit were thinned out: in the full panel of roughly 83,000, 20% have a hit.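 For each line, cells grew in 96-well plates with the test compound present at a single concentration for 48 hours.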 A number with no mark means an inactive call. Active and inactive are the calls of the source. How the source made its calls: active means growth percent below 10; inactive means the rest.

The molecules below were run on NCI-H226 lung (assay: NCI-60 one-dose screen, 48 h (100 = growth as untreated, 0 = no growth, -100 = all killed)). Settings: 10 µM unless noted.
With `COc1ccc(-c2nnc3n(C)c(=O)c4ccccc4n23)cc1N` the growth was 70.1%. In the case of `CC1=C(CCC(C)N(C)Cc2ccc(OCCCN3CCCC3)cc2)C(C)(C)CCC1` (stereo unspecified), the growth is reported as 85.5%. For `CCCc1cc(NC)nc(S(=O)(=O)CC)n1`, the growth was 108%. Work on `Cc1cccc(Cl)c1NC(=O)c1ccc2nc(NC(=O)NCCN(C)C)sc2c1` yielded a growth of 100%. In the case of `O=c1oc2ccccc2cc1C1=NN=C(SCc2ccccc2)SC1`, the growth is reported as 96.6%. `CC1(c2ccccc2O)NN=C(/N=C/c2cccc([N+](=O)[O-])c2)N1C(Cc1c[nH]c2ccccc12)C(=O)O` (stereo unspecified) showed a growth of 82.1%. For `CC(O)c1cnc(/C=C2\SC(=S)N(Cc3ccccc3)C2=O)s1` (stereo unspecified), the growth was 90.3%. `Cc1ccc(CNc2ccc(Cl)cc2NCc2ccc(C)c(O)c2)cc1O` was tested, and the growth was 85.7%. Work on `NC(=O)c1c(NC(=O)c2ccccc2)sc2c1CCC(=O)C2` yielded a growth of 16.2%. `CCn1c(=S)sc2c(Nc3ccc(F)cc3)nc(-c3cccnc3)nc21` was tested, and the growth was 75.2%. `COc1cc(C(=O)n2nc(N3CCN(C)CC3)c3cc(N)ccc32)cc(OC)c1OC` gave a growth of 47.6%.

These molecules were tested on NCI-H322M lung in the same assay as above. Settings: 10 µM unless noted.
For `O=C(NNC(=O)c1ccc(-n2cc(-c3ccccc3)nn2)cc1)Nc1ccccc1`, the growth was 108%. `COc1ccc(-c2csc(N(C(=O)N3CCN(c4cc5c(cc4F)c(=O)c(C(=O)O)cn5C4CC4)CC3)c3ccccc3)n2)cc1` was tested, and the growth was 4.9% (active). For `O=Nc1c(-c2c(O)[nH]c3ncccc23)[nH]c2ccccc12`, the growth was 30.7%. With `CCN1CC(=O)N(/N=C2\C(=O)Nc3ccccc32)C1=S` the growth was 88.6%. Molecule `O=C1CC(N2C(=O)/C(=C/C(Cl)=C\c3ccc([N+](=O)[O-])cc3)SC2=S)C(=O)N1c1ccc(Cl)cc1` (stereo unspecified) has a growth of 65.1%. With `CN(C)C1CCN(Cc2ccc(NC(=O)c3cncc(C#Cc4cnc(N)c5ncccc45)c3)cc2C(F)(F)F)CC1` the growth was 112%. With `Cn1cc(-c2nonc2-c2c[nH]c3ccc(Br)cc23)c2cc(Br)ccc21` the growth was 32.1%. Work on `C[C@@H]1CCC[C@H]1CC(N)C(=O)O` (stereo partly specified) yielded a growth of 106%. For `S=C(Nc1ccc(-c2nc(N3CCOCC3)c3cccn3n2)cc1)Nc1cccnc1`, the growth was 35.7%. `O=C(CN1C(=O)CCC1=O)Nc1ncc(Cc2ccc(F)cc2)s1` was tested, and the growth was 102%. Work on `CN1CCN(C(=O)OCc2ccc3c(Cl)cc(Cl)c(O)c3n2)CC1` yielded a growth of 60%. In the case of `O=C(O)[C@@H]1c2ccccc2-c2ccccc2[C@H]1C(=O)O`, the growth is reported as 99.2%. For `Clc1ccc(Sc2cnc(-c3ccccc3)o2)cc1`, the growth was 91.9%. `C=C(C)[C@@H]1CC[C@]2(C(=O)NCC#CCN3CCN(C)CC3)CC[C@]3(C)[C@H](CC[C@@H]4[C@@](C)(CCC#N)[C@H](C(=C)C)CC[C@]43C)[C@@H]12` was tested, and the growth was 74.9%. `Cc1ccc(/C=N/Nc2nc(Nc3ccccc3)nc(-n3nc(C)cc3C)n2)cc1` showed a growth of 27%. In the case of `COc1ccc(/C(C)=C(/c2ccc(OCCCN(C)C)cc2)c2ccc(OC(=O)Cc3ccccc3)cc2)cc1`, the growth is reported as 98.3%. `CCOC(=O)C1=C(NC)OCC1=O` gave a growth of 100%. For `C#CCOc1ccc2ncnc(Nc3cccc(NC(=O)C=C)c3)c2c1`, the growth was 61.1%. `COc1cc(-n2cc(-c3cc(O)c(C/C=C(\C)CCC=C(C)C)c(O)c3)nn2)cc2c1O[C@]1(C)CC[C@@H](O)C(C)(C)[C@H]1C2` showed a growth of 35.4%. With `N#C/C(=C\c1ccc(Br)cc1)n1nnc2ccc(F)cc21` the growth was 9.42% (active). Molecule `CCN(CC)CCNC(=O)c1cn2ncnc(Oc3ccc(NC(=O)Nc4ccc(Cl)c(C(F)(F)F)c4)c(F)c3)c2c1C` has a growth of 34.4%. `Cc1nc(N2CCOCC2)sc1S(N)(=O)=O` gave a growth of 94%. `CC(=O)N(N=Nc1ccccc1)c1cccc2ccccc12` was tested, and the growth was 94.3%. For `Cc1ccc(-c2nc(N3CCNCC3)c3oc(-c4ccccc4)nc3n2)cc1`, the growth was -78.5% (active). `Cc1cc2c(O)c(-c3cc(Cl)ccc3Cl)c3sc(=O)oc3c2cc1C` showed a growth of 89.8%. For `N=C(N)c1ccc(-c2ccc(-c3cc(Cl)cc(Cl)c3)o2)o1`, the growth was -77.4% (active). `CC1=Nc2cnc(Nc3ccc(OCCN4CCCCC4)cc3)nc2Nc2ccccc21` gave a growth of 42%. `Cc1cccnc1NC(=S)Nc1ncccc1C` was tested, and the growth was 107%. Molecule `CN1C(=O)/C(=C/c2ccc(C(=O)Nc3ncc(Cc4ccc(Cl)cc4)s3)cc2)SC1=S` has a growth of 56%. Work on `COc1ccc(-c2nnc3n(C)c(=O)c4ccccc4n23)cc1N` yielded a growth of 39.5%. `CC1=C(CCC(C)N(C)Cc2ccc(OCCCN3CCCC3)cc2)C(C)(C)CCC1` (stereo unspecified) showed a growth of 55.5%. In the case of `CCCc1cc(NC)nc(S(=O)(=O)CC)n1`, the growth is reported as 106%. With `Cc1cccc(Cl)c1NC(=O)c1ccc2nc(NC(=O)NCCN(C)C)sc2c1` the growth was 101%. For `O=c1oc2ccccc2cc1C1=NN=C(SCc2ccccc2)SC1`, the growth was 102%. In the case of `CC1(c2ccccc2O)NN=C(/N=C/c2cccc([N+](=O)[O-])c2)N1C(Cc1c[nH]c2ccccc12)C(=O)O` (stereo unspecified), the growth is reported as 97.6%. In the case of `CC(O)c1cnc(/C=C2\SC(=S)N(Cc3ccccc3)C2=O)s1` (stereo unspecified), the growth is reported as 87.8%. In the case of `Cc1ccc(CNc2ccc(Cl)cc2NCc2ccc(C)c(O)c2)cc1O`, the growth is reported as 17.6%. In the case of `NC(=O)c1c(NC(=O)c2ccccc2)sc2c1CCC(=O)C2`, the growth is reported as 88.2%. Work on `CCn1c(=S)sc2c(Nc3ccc(F)cc3)nc(-c3cccnc3)nc21` yielded a growth of 76.5%. `COc1cc(C(=O)n2nc(N3CCN(C)CC3)c3cc(N)ccc32)cc(OC)c1OC` was tested, and the growth was 58.6%.
